This note sets out measurements from PubChem BioAssay (NCATS).

Results filed as inconclusive are left out. A number with no mark means an inactive call. Calls of active or inactive are those of the source. Calls come from the whole dose curve; as a rule, active = well fitted cell-killing curve with a large enough effect; inconclusive = small, poorly fitted or top-dose-only effect; inactive = flat fitted curve, though single readings scatter.
Potency is the fitted concentration of half-maximal effect.

This assay can be described thus: Cell Viability - LYMP2-024 (AID 988). Note: nearly all actives have a fitted effect of over 60% in size. The note with it: LYMP2-024 lymphoblastoid cell viability; series mostly up to 92.2 µM; activity change, negative = cytotoxicity: at the top concentration. An excerpt: NIH Chemical Genomics Center [NCGC]
NIH Molecular Libraries Screening Centers Network [MLSCN]
National Institutes of Environmental Health Sciences [NIEHS]
National Toxicology Program [NTP]
We have developed a 1536-well cell-based assay for quantitative high throughput screening (qHTS) against a number of cell lines to determine in vitro cytotoxicity of small molecules. This particular assay uses a human lymphoblastoid cell line (LYMP2-024) purchased from Coriell Institute for Medical Research.
NCGC Assay Protocol Summary:
The CellTiter-Glo luminescent cell viability assay (Promega) is a homogeneous method to measure the number of viable cells in culture. The end point readout of this assay is based on quantitation of intracellular ATP, an indicator of metabolic activity, using the luciferase reaction. Luciferase catalyzes the oxidation of beetle Luciferin to oxyluciferin and light in the presence of ATP. The luminescent signal is proportional to amount of ATP present.
Using the CellTiter-Glo luminescent cell viability assay, the amount of cellular ATP was measured in the lymphoblastoid cell line with complete culture medium following compound treatment for 24 hours. The assay was performed in opaque white Kalypsys 1536-well plates. In the screen, tetraoctylammonium bromide was used as positive control. Library compounds were measured for their ability to cause acute toxicity in the cell line, as reflected by a decrease in intracellular ATP levels, in a concentration-dependent manner. […] AC50 values were determined from concentration-response data modeled with the standard Hill equation.
qHTS protocol for CellTiter Glo lymphoblastoid cellular assay
[Step] [Parameter] [Value] [Description]
1. Reagent; 5 uL; 2500 lymphoblastoid cells/well
2. Time; 5 hr; 37 C incubation
4. Controls; 23 nL; Tetraoctylammonium bromide 6.4pM to 92 uM
5. Time; 24 hr; 37 C incubation
6. Reagent; 5 uL; CellTiter Glo reagent
7. Time; 30 min; Room Temperature
8. Detection; Luminescence; Viewlux plate reader
Keywords: cell viability, cytotoxicity, lymphoblastoid cell line, luminescence, NTPHTS, NTPHTS_NCGC, NIEHS, DSSTox, MLSMR, MLSCN, NIH Roadmap, qHTS, NCGC
As for `CCC(O)C(C)(C)C` (stereo not given), the “activity change, negative = cytotoxicity” value was -1.14%.

For `CCNc1cc(O)ccc1C`, the “activity change, negative = cytotoxicity” value is -21.5%.

Take `Cc1ccc(C(=O)O)cc1`: the “activity change, negative = cytotoxicity” value was 5.48%.

For `CCCCC(=O)N(C)C`, the “activity change, negative = cytotoxicity” value is 3.88%.

As to `ON=C1CCCCC1`, the “activity change, negative = cytotoxicity” value was 2.78%.

On to `O=[N+]([O-])c1ccc(NCCO)c(OCCO)c1`, for which the “activity change, negative = cytotoxicity” value is -5.73%.

With `Nc1ccc([N+](=O)[O-])c(N)c1`, the “activity change, negative = cytotoxicity” value is 1.68%.

On to `Cc1cc(C)c(N)cc1C`, for which the “activity change, negative = cytotoxicity” value is 0.582%.

With `c1ccsc1`, the “activity change, negative = cytotoxicity” value was -2.29%.

Take `CCNc1ccccc1`: the “activity change, negative = cytotoxicity” value was -5.38%.

As for `ClCCl`, the “activity change, negative = cytotoxicity” value was -9.49%.

Regarding `CC(=O)c1cc(C)oc1C`, the “activity change, negative = cytotoxicity” value was 2.4%.

`Cc1ccccc1C(=O)O`: the “activity change, negative = cytotoxicity” value is 3.9%.

`O=C(O[C@@H](C(=O)O)[C@@H](OC(=O)c1ccccc1)C(=O)O)c1ccccc1`: the “activity change, negative = cytotoxicity” value is -8.85%.

Consider `O=CNc1ccccc1`, for which the “activity change, negative = cytotoxicity” value was 5.35%.

Take `O=Cc1cccc(Br)c1`: the “activity change, negative = cytotoxicity” value was -1.47%.

In the case of `C[C@@H]1CC2(OC[C@]3(C)O[C@H]23)O[C@H]2C[C@@]3(C)[C@@H]4CC[C@H]5C(C)(C)C(O[C@@H]6OC[C@@H](O)[C@H](O)[C@H]6O)CC[C@@]56C[C@@]46CC[C@]3(C)[C@@H]12` (stereo not given in full), the “activity change, negative = cytotoxicity” value was -25.3%.

Regarding `C=CCCCCCCC=C`, the “activity change, negative = cytotoxicity” value was -1.05%.

Consider `CC(C)=C1CCC(C)CC1=O` (stereo not given), for which the “activity change, negative = cytotoxicity” value is -9.43%.

Turning to `COc1cccc2sc(N)nc12`, the “activity change, negative = cytotoxicity” value is 13.6%.

`Nc1cccc(C(F)(F)F)c1`: the “activity change, negative = cytotoxicity” value is -2.41%.

Take `Nc1ccccc1[N+](=O)[O-]`: the “activity change, negative = cytotoxicity” value was -6.78%.

Regarding `Cc1ccc(C)c(N)c1`, the “activity change, negative = cytotoxicity” value was -3.3%.

With `O=Cc1ccc(CO)o1`, the “activity change, negative = cytotoxicity” value is -19.7%.

Take `C=CCOC(=O)CCCCCCCC`: the “activity change, negative = cytotoxicity” value is 9.01%.

On to `Cc1ccco1`, for which the “activity change, negative = cytotoxicity” value is 3.73%.

For `CCCCC(CC)COC(=O)CCCCC(=O)OCC(CC)CCCC` (stereo not given), the “activity change, negative = cytotoxicity” value was -17.6%.

As to `CC1=C(/C=C/C(C)=C/C=C/C(C)=C\C=O)C(C)(C)CCC1`, the Potency was 31.6 µM (active).

For the molecule `C[C@@H]1O[C@@H](O[C@@H]2[C@@H](O)[C@H](OCCc3ccc(O)c(O)c3)O[C@H](CO[C@@H]3O[C@H](CO)[C@@H](O)[C@H](O)[C@H]3O)[C@H]2OC(=O)/C=C/c2ccc(O)c(O)c2)[C@H](O)[C@H](O)[C@H]1O`, the “activity change, negative = cytotoxicity” value is -15%.

In the case of `Cc1cc(C)cc(O)c1`, the “activity change, negative = cytotoxicity” value is 4.51%.

Consider `Cc1cccc(C(=O)O)c1[N+](=O)[O-]`, for which the “activity change, negative = cytotoxicity” value was 3.85%.

Take `O=Cc1ccccc1Cl`: the “activity change, negative = cytotoxicity” value was 10.8%.

`CCCOCC(C)OCC(C)O` (stereo not given): the “activity change, negative = cytotoxicity” value is -2.91%.

Consider `CC(=O)OC(C)=O`, for which the “activity change, negative = cytotoxicity” value was 0.631%.

Take `Nc1cccc2c(=O)[nH][nH]c(=O)c12`: the “activity change, negative = cytotoxicity” value was -15.7%.

In the case of `CCCCC(CC)CNCC(CC)CCCC` (stereo not given), the “activity change, negative = cytotoxicity” value is -1.73%.

Consider `Cc1ccccc1C#N`, for which the “activity change, negative = cytotoxicity” value is -11.2%.

As for `FC(F)(F)c1cccc(Cl)c1`, the “activity change, negative = cytotoxicity” value was -1.77%.

Take `CC(CCl)OC(C)CCl` (stereo not given): the “activity change, negative = cytotoxicity” value was 4.56%.

Regarding `NCCCCCCN`, the “activity change, negative = cytotoxicity” value was -10.1%.
